Laboratory results as given in PubChem BioAssay (NCI).
Values joined by “and” are separate entries in the source; they are usually repeats but may differ in a detail not shown here. Equal values may be shown once. Compounds without any hit were thinned out: in the full panel of roughly 83,000, 20% have a hit.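 Results are percent growth after 48 hours of single-concentration exposure. 100 means growth as in untreated cells, lower positive values show inhibition; negative values down to -100 show cell death.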 A number with no mark means an inactive call. Active and inactive are the calls of the source. The calls were made as follows: active = growth percent below 10; inactive = the rest.

Tests used:
Experiment in all cases: NCI-60 one-dose screen, 48 h (100 = growth as untreated, 0 = no growth, -100 = all killed)
T-47D breast = test system: T-47D breast
BT-549 breast = test system: BT-549 breast
MDA-MB-435 melanoma = test system: MDA-MB-435 melanoma
SW-620 colon = test system: SW-620 colon
MCF7 breast = test system: MCF7 breast
HCT-116 colon = test system: HCT-116 colon
HCC-2998 colon = test system: HCC-2998 colon
KM12 colon = test system: KM12 colon
MDA-MB-468 breast = test system: MDA-MB-468 breast

Q: For `Cc1cc(C)c2[nH]c(=O)c(C(c3nnnn3Cc3ccc4c(c3)OCO4)N3CCN(C)CC3)cc2c1` (stereo unspecified), which growth (T-47D breast; 10 µM unless noted) is on record?
A: 112%

Q: And the growth (BT-549 breast; 10 µM unless noted)?
A: 106%

Q: And the growth (MDA-MB-435 melanoma; 10 µM unless noted)?
A: 106%

Q: And the growth (SW-620 colon; 10 µM unless noted)?
A: 110%

Q: What about the growth (MCF7 breast; 10 µM unless noted) of the same compound?
A: 101%

Q: What about the growth (HCT-116 colon; 10 µM unless noted) of the same compound?
A: 105%

Q: What about the growth (HCC-2998 colon; 10 µM unless noted) of the same compound?
A: 121%

Q: What about the growth (KM12 colon; 10 µM unless noted) of the same compound?
A: 105%

Q: What does the source list for `Cc1[nH]nc2ccc3nc(-c4cnn(CCO)c4)c4c(c3c12)CCCC4`?
A: growth (T-47D breast; 10 µM unless noted): 34.5%; growth (BT-549 breast; 10 µM unless noted): 46.3%; growth (MDA-MB-435 melanoma; 10 µM unless noted): 18.7%; growth (SW-620 colon; 10 µM unless noted): 29%; growth (MCF7 breast; 10 µM unless noted): 52.6%; growth (HCT-116 colon; 10 µM unless noted): 33.8%; growth (HCC-2998 colon; 10 µM unless noted): 45.6%; growth (KM12 colon; 10 µM unless noted): 18.8%

Q: With `C=CC[n+]1cccc2c3ccccc3ccc21` as the compound, how does the growth (T-47D breast; 10 µM unless noted) read?
A: 27%

Q: And the growth (BT-549 breast; 10 µM unless noted)?
A: 9.92% (active)

Q: And the growth (MDA-MB-435 melanoma; 10 µM unless noted)?
A: 61.3%

Q: What about the growth (SW-620 colon; 10 µM unless noted) of the same compound?
A: 45.1%

Q: What about the growth (MCF7 breast; 10 µM unless noted) of the same compound?
A: 25.2%

Q: And the growth (HCT-116 colon; 10 µM unless noted)?
A: 48.6%

Q: And the growth (HCC-2998 colon; 10 µM unless noted)?
A: 55.7%

Q: And the growth (KM12 colon; 10 µM unless noted)?
A: 20.2%

Q: What does the source list for `COc1cccc2nc(Nc3cccc(NC(=O)c4ccc(CN5CCN(C)CC5)c(C(F)(F)F)c4)c3)ccc12`?
A: growth (T-47D breast; 10 µM unless noted): -75.9% (active); growth (BT-549 breast; 10 µM unless noted): -93.7% (active); growth (MDA-MB-435 melanoma; 10 µM unless noted): -98.1% (active); growth (SW-620 colon; 10 µM unless noted): -92.8% (active); growth (MCF7 breast; 10 µM unless noted): -79.2% (active); growth (HCT-116 colon; 10 µM unless noted): -66.9% (active); growth (HCC-2998 colon; 10 µM unless noted): -96.8% (active); growth (KM12 colon; 10 µM unless noted): -51.1% (active)

Q: Which results are given for `CSc1ccc(OCc2nc3ccccc3n2-c2cccc(NS(C)(=O)=O)c2)cc1`?
A: growth (T-47D breast; 10 µM unless noted): 99.4% and 78.4%; growth (BT-549 breast; 10 µM unless noted): 131% and 105%; growth (MDA-MB-435 melanoma; 10 µM unless noted): 105% and 98.3%; growth (SW-620 colon; 10 µM unless noted): 102% and 94.4%; growth (MCF7 breast; 10 µM unless noted): 89.9% and 55.7%; growth (HCT-116 colon; 10 µM unless noted): 101% and 70.6%; growth (HCC-2998 colon; 10 µM unless noted): 122% and 112%; growth (KM12 colon; 10 µM unless noted): 103% and 78.8%

Q: Which results are given for `Cn1cc(-c2cc(N)n3nc(-c4c[nH]c5ccccc45)cc3n2)c2cc(Cl)ccc21`?
A: growth (T-47D breast; 10 µM unless noted): -77.5% (active); growth (BT-549 breast; 10 µM unless noted): -3.57% (active); growth (MDA-MB-435 melanoma; 10 µM unless noted): -51.7% (active); growth (SW-620 colon; 10 µM unless noted): -84.9% (active); growth (MCF7 breast; 10 µM unless noted): -70.3% (active); growth (HCT-116 colon; 10 µM unless noted): -73.4% (active); growth (HCC-2998 colon; 10 µM unless noted): -80% (active); growth (KM12 colon; 10 µM unless noted): -70.5% (active)

Q: With `COc1ccc(Nc2ncnc3sc4c(c23)CCN(Cc2ccccc2)C4)cc1` as the compound, how does the growth (T-47D breast; 10 µM unless noted) read?
A: 27.3%

Q: And the growth (BT-549 breast; 10 µM unless noted)?
A: 38.8%

Q: What about the growth (MDA-MB-435 melanoma; 10 µM unless noted) of the same compound?
A: 82.1%

Q: What about the growth (SW-620 colon; 10 µM unless noted) of the same compound?
A: 99.8%

Q: What about the growth (MCF7 breast; 10 µM unless noted) of the same compound?
A: 53.4%

Q: And the growth (HCT-116 colon; 10 µM unless noted)?
A: 86.4%

Q: And the growth (HCC-2998 colon; 10 µM unless noted)?
A: 105%

Q: What about the growth (KM12 colon; 10 µM unless noted) of the same compound?
A: 82.1%

Q: What does the source list for `COc1sc(/C=N/NC(=O)c2[nH]c3ccc(Br)cc3c2-c2ccccc2)cc1Cl`?
A: growth (T-47D breast; 10 µM unless noted): 54.3%; growth (BT-549 breast; 10 µM unless noted): -35.2% (active); growth (MDA-MB-435 melanoma; 10 µM unless noted): -10.1% (active); growth (SW-620 colon; 10 µM unless noted): -33.8% (active); growth (MCF7 breast; 10 µM unless noted): -26.6% (active); growth (HCT-116 colon; 10 µM unless noted): -43.5% (active); growth (HCC-2998 colon; 10 µM unless noted): -30.8% (active); growth (KM12 colon; 10 µM unless noted): -16.1% (active)

Q: How did the growth (T-47D breast; 10 µM unless noted) turn out when `Oc1cncc(-c2ccc3ncnc(N4CCc5cc(F)c(Cl)cc54)c3c2)c1` was run?
A: 41.9%

Q: And the growth (BT-549 breast; 10 µM unless noted)?
A: 73.1%

Q: What about the growth (MDA-MB-435 melanoma; 10 µM unless noted) of the same compound?
A: 69.6%

Q: What about the growth (SW-620 colon; 10 µM unless noted) of the same compound?
A: 62.8%

Q: And the growth (MCF7 breast; 10 µM unless noted)?
A: 35.3%

Q: And the growth (HCT-116 colon; 10 µM unless noted)?
A: 48.8%

Q: And the growth (HCC-2998 colon; 10 µM unless noted)?
A: 51.7%

Q: And the growth (KM12 colon; 10 µM unless noted)?
A: 61.4%

Q: What does the source list for `Cc1cccc(/C=C/c2ccc(NC(=S)NCCCCN(C)C)cc2)c1`?
A: growth (T-47D breast; 10 µM unless noted): -67.8% (active); growth (BT-549 breast; 10 µM unless noted): -72.6% (active); growth (MDA-MB-435 melanoma; 10 µM unless noted): -90% (active); growth (SW-620 colon; 10 µM unless noted): -85.3% (active); growth (MCF7 breast; 10 µM unless noted): -73.7% (active); growth (HCT-116 colon; 10 µM unless noted): -45.1% (active); growth (HCC-2998 colon; 10 µM unless noted): -92.7% (active)

Q: `O=C(CSc1nc2ccccc2c(=O)[nH]1)Nc1ccccc1C(=O)O` was tested. Which growth (T-47D breast; 10 µM unless noted) did it give?
A: 93.9%

Q: What about the growth (BT-549 breast; 10 µM unless noted) of the same compound?
A: 103%

Q: What about the growth (MDA-MB-435 melanoma; 10 µM unless noted) of the same compound?
A: 104%

Q: And the growth (SW-620 colon; 10 µM unless noted)?
A: 130%

Q: What about the growth (MCF7 breast; 10 µM unless noted) of the same compound?
A: 84.5%

Q: And the growth (HCT-116 colon; 10 µM unless noted)?
A: 107%

Q: And the growth (HCC-2998 colon; 10 µM unless noted)?
A: 125%

Q: And the growth (KM12 colon; 10 µM unless noted)?
A: 100%

Q: Which growth (T-47D breast; 10 µM unless noted) does the source give for `COc1cc(C=O)ccc1Oc1nc(Nc2ccc(F)cc2)nc(N(C)C)n1` here?
A: 33.3% and 66.1%

Q: And the growth (BT-549 breast; 10 µM unless noted)?
A: 77.3% and 16.5%

Q: What about the growth (MDA-MB-435 melanoma; 10 µM unless noted) of the same compound?
A: 71.1% and 88.1%

Q: What about the growth (SW-620 colon; 10 µM unless noted) of the same compound?
A: 94.4% and 50.4%

Q: What about the growth (MCF7 breast; 10 µM unless noted) of the same compound?
A: 53.2% and 45.4%

Q: And the growth (HCT-116 colon; 10 µM unless noted)?
A: 64.9% and 20.3%

Q: And the growth (HCC-2998 colon; 10 µM unless noted)?
A: 108% and 75.6%

Q: Which results are given for `O=C(c1ccc(O)cc1)C1[C@H](c2ccccc2Br)[C@@H](c2ccccc2)NC12C(=O)Nc1ccccc12` (stereo partly specified)?
A: growth (T-47D breast; 10 µM unless noted): 51.1%; growth (BT-549 breast; 10 µM unless noted): 51.9%; growth (MDA-MB-435 melanoma; 10 µM unless noted): 12.3%; growth (SW-620 colon; 10 µM unless noted): 27.7%; growth (MCF7 breast; 10 µM unless noted): 10.7%; growth (HCT-116 colon; 10 µM unless noted): 55.2%; growth (HCC-2998 colon; 10 µM unless noted): -7.94% (active); growth (KM12 colon; 10 µM unless noted): 15.4%; growth (MDA-MB-468 breast; 10 µM unless noted): -36.1% (active)

Q: What does the source list for `CC/C(=C(\c1ccc(O)cc1)c1ccc(OCCNC)cc1)c1ccccc1`?
A: growth (T-47D breast; 1 µM): 59.6%; growth (T-47D breast; 10 µM): 44.8%; growth (BT-549 breast; 1 µM): 91.4%; growth (BT-549 breast; 10 µM): 74.4%; growth (MDA-MB-435 melanoma; 1 µM): 104%; growth (MDA-MB-435 melanoma; 10 µM): 74.5%; growth (SW-620 colon; 1 µM): 107%; growth (SW-620 colon; 10 µM): 89.9%; growth (MCF7 breast; 1 µM): 24.9%; growth (MCF7 breast; 10 µM): 25.8%; growth (HCT-116 colon; 1 µM): 93.2%; growth (HCT-116 colon; 10 µM): 62.4%; growth (HCC-2998 colon; 1 µM): 106%; growth (HCC-2998 colon; 10 µM): 56.7%; growth (KM12 colon; 1 µM): 101%; growth (KM12 colon; 10 µM): 65.9%; growth (MDA-MB-468 breast; 1 µM): 95.6%; growth (MDA-MB-468 breast; 10 µM): 72.4%
